Measured values reported in PubChem BioAssay (NCI).
Compounds without any hit were thinned out: in the full panel of roughly 83,000, 20% have a hit.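 Cells were grown in 96-well plates and exposed to the test compound at a single concentration for 48 hours; results are reported as percent growth, with values below 10 considered active.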 A number with no mark means an inactive call. Activity calls are given as the source filed them.

What was measured:
Experiment in all cases: NCI-60 one-dose screen, 48 h (100 = growth as untreated, 0 = no growth, -100 = all killed)
Conditions in all cases: 10 µM unless noted
NCI-H23 lung = tested on: NCI-H23 lung
NCI-H226 lung = tested on: NCI-H226 lung
NCI-H322M lung = tested on: NCI-H322M lung
HOP-62 NSCLC = tested on: HOP-62 NSCLC
NCI-H460 lung = tested on: NCI-H460 lung
HOP-92 NSCLC = tested on: HOP-92 NSCLC
NCI-H522 lung = tested on: NCI-H522 lung
A549/ATCC NSCLC = tested on: A549/ATCC NSCLC
786-0 renal = tested on: 786-0 renal
COLO 205 colon = tested on: COLO 205 colon

Compound	growth (NCI-H23 lung)	growth (NCI-H226 lung)	growth (NCI-H322M lung)	growth (HOP-62 NSCLC)	growth (NCI-H460 lung)	growth (HOP-92 NSCLC)	growth (NCI-H522 lung)	growth (A549/ATCC NSCLC)	growth (786-0 renal)	growth (COLO 205 colon)
CCCN=C1NC(=O)/C(=C/c2nc(-c3ccc(OC)cc3)n3ccccc23)S1	77.9%	84.6%	82.5%	98.8%	37.4%	106%	88.1%	73.3%	58.5%	109%
CC(C)C(C(=O)NCCN1CCOCC1)N1C(=O)/C(=C/c2ccc(Br)cc2)SC1=S (stereo not drawn)	98.4%	107%	100%	104%	101%	104%	95.9%	102%	–	111%
COc1cc(C2C3=C(COC3=O)Nc3cc4c(cc32)OCO4)cc2c1OCO2 (stereo not drawn)	40.3%	19.2%	48.5%	36%	2.94% (active)	40.6%	5.26% (active)	11.9%	19.9%	-51.5% (active)
CCO/C=N/C1=C(C#N)C(c2ccc(Cl)cc2)c2c(c3ccc(C)cc3[nH]c2=O)O1 (stereo not drawn)	85.4%	78.9%	88%	70.7%	95%	50.7%	74.2%	90.2%	–	96.1%
CCO/C=N/C1=C(C#N)C(c2ccc(Cl)cc2)c2c(c3ccccc3n(C)c2=O)O1 (stereo not drawn)	80.3%	91.3%	85.9%	64.6%	79.9%	79.2%	58.7%	63.4%	–	71.5%
CC(C)(C)n1cc(-c2ccnc(NCCCNS(=O)(=O)c3ccc(C(F)(F)F)cc3)c2)c(-c2cccc(O)c2)n1	37.8%	42%	35.1%	54.8%	-48.5% (active)	22.7%	-13.3% (active)	21.5%	-17.3% (active)	-59.1% (active)
CC(=O)Oc1csc(N(C(C)=O)c2cccc(C(F)(F)F)c2)n1	94.7%	93.3%	99%	94.4%	102%	45.7%	83.1%	92.3%	–	107%
C=C[C@@H]1C[C@@H]2Cc3cc(Cl)ccc3N1O2	101%	88.9%	–	94.8%	97.5%	67%	92.7%	100%	102%	94.3%
CCOC(=O)c1cc(C(=O)c2cc(OC)c(OC)c(OC)c2)n2c1ccc1ccccc12	50.2%	64.7%	43.1%	21.6%	14.9%	39.1%	2.76% (active)	34.4%	–	-6.61% (active)
Clc1cc2c(nn1)Nc1ccccc1S2	94.7%	104%	97.8%	97.5%	99.2%	83.6%	56.5%	91.7%	99.3%	116%
COc1ccc2[nH]c(=O)c(/C=N/Nc3nc(-c4ccccc4)cs3)c(O)c2c1	89.7%	66.6%	18.2%	43%	46.6%	94.7%	80.1%	57.3%	–	106%
COc1ccc(-c2nc(-c3nc4cc(C)c(C)cc4[nH]3)cc3c2[nH]c2ccccc23)cc1	60.1%	95.8%	84%	58.4%	42.2%	52.3%	72.5%	43.2%	6.87% (active)	41.9%
O=C1CS/C(=N\Nc2cc(=O)[nH]c3ccccc23)N1c1ccccc1	96.4%	95.6%	99.3%	86.6%	100%	65.1%	76.2%	97.2%	–	105%
O=[N+]([O-])c1ccc(Sc2ncccn2)c([N+](=O)[O-])c1	53.5%	96.3%	97.7%	94.6%	95.4%	18%	-50.1% (active)	67.9%	61.3%	21%
COc1ccc(/C=C\c2cc(OC)c(OC)c(OC)c2)cc1OC(=O)c1cccc(Cn2cc(CCOC(=O)c3cccc(Cn4nnc5c4C(=O)c4ccccc4C5=O)c3)nn2)c1	33.1%	58.4%	50.5%	14.9%	5.39% (active)	52.6%	6.06% (active)	17.3%	–	-25.2% (active)
O=[N+]([O-])c1cc(Cl)c2[nH]c3c(Cl)cc([N+](=O)[O-])cc3c2c1	9.08% (active)	-0.747% (active)	-0.868% (active)	15.3%	-15.8% (active)	-14.3% (active)	-44% (active)	-42% (active)	8.87% (active)	-73.6% (active)
O=c1[nH]c2ccc(Br)cc2c2c1C(c1ccc(Cl)cc1)c1c(ncn3nc(-c4ccco4)nc13)O2 (stereo not drawn)	76.1%	65.5%	75.3%	50%	85.1%	37.7%	69.4%	74.8%	–	91%
OC(c1cc2cc(Br)ccc2c2cc(Br)ccc12)C1CCCCN1 (stereo not drawn)	-75.4% (active)	-70.1% (active)	-84.9% (active)	-84.1% (active)	-71.7% (active)	-88.9% (active)	-86.1% (active)	-81.3% (active)	-41.6% (active)	-89.9% (active)
CCN(CC)CCOc1ccc(/C(=C(/C)c2ccccc2)c2ccc(OC(C)=O)cc2)cc1	95.7%	105%	100%	106%	107%	81%	102%	117%	98.6%	113%
CCOC(=O)c1c(/N=C2\SC(=O)/C(=C\C(=O)OC)N2NC)sc2c1CCN(C(=O)OCC)C2	96.4%	99%	97.8%	99.2%	101%	90.6%	94.7%	98.8%	–	109%
Oc1ccc2cc(Br)ccc2c1-c1c(O)ccc2cc(Br)ccc12	55.4%	81.6%	57.1%	72.2%	8.23% (active)	20%	53.9%	44%	77.8%	54.7%
O=[N+]([O-])c1cc(S(=O)(=O)Oc2ccccc2)ccc1Cl	30.7%	75.3%	-13.3% (active)	54%	1.7% (active)	24.1%	14.3%	88.4%	24.1%	5.56% (active)
O=C(NNC(=S)Nc1ccccc1)c1cc2ccc1CCc1ccc(cc1)CC2	74.8%	78.9%	77.7%	64.7%	36.9%	48.8%	76%	59.2%	–	77%
CCCCNC(=O)Oc1ccc(/C(=C(\C)c2ccccc2)c2ccc(OCCN(CC)CC)cc2)cc1	77.5%	85.4%	86.3%	88.2%	56.1%	43.3%	53.4%	62.2%	67.3%	58.5%
CC(=O)Oc1csc(N(C(C)=O)c2cc(C(=O)O)cc(C(=O)O)c2)n1	93.1%	101%	99.8%	99%	102%	47.3%	93.1%	97.1%	–	99.7%
S=c1[nH]nc(-c2cc3ccc2CCc2ccc(cc2)CC3)n1-c1ccccc1	98%	107%	96.4%	106%	99.6%	98.4%	87.3%	93.1%	–	106%
Nc1ccc(C(=O)CSc2nc3ccccc3[nH]2)cc1	98.4%	108%	–	111%	106%	116%	101%	99.8%	93.5%	120%
CCCCCCCCCCCCCCCCNC(=O)OC(C)C	54.1%	69.1%	–	40.5%	2.2% (active)	53%	-54.3% (active)	10.3%	83.9%	-29.6% (active)
CCN(CC)CCC(CNc1c2ccc(Cl)cc2nc2ccc(OC)cc12)c1ccccc1 (stereo not drawn)	34.1%	13.9%	–	-49.8% (active)	-39.6% (active)	-1.53% (active)	-81% (active)	-62.4% (active)	-85% (active)	-91.9% (active)
